Measured values as given in the supplement of paper PMC10849652.
About 8,800 targets were measured; listed, in parts, are those with a hit and a random draw of the rest. About 0.5% of all pairs of compound and target were hits. A number with no mark means an inactive call.

What was measured:
Experiment in all cases: log2 fold change, soluble protein after heating vs DMSO (PISA); higher = thermal stabilisation; K562 lysate, 10 uM; active = over 0.2 and 3.5 SD of the protein, either way, in both replicates (recomputed)
alvocidib = compound: CN1CC[C@H](c2c(O)cc(O)c3c(=O)cc(-c4ccccc4Cl)oc23)[C@H](O)C1 [alvocidib]
In short: (§1)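 Log-two fold change in thermal stability relative to solvent controls is reported from duplicates. For each sample, crude K562 extract from dounce-homogenised pellets in PBS pH 7.4 with 1 mM MgCl2, at 1 mg/mL protein, was treated with 10 μM compound for 30 min. Aliquots heated for 3 min across 48°C-58°C were pooled, brought to 0.5% NP-40 at 4°C and cleared at 21,000xg for 90 min. The supernatant was quantified by TMTpro 16plex LC-MS/MS with channel sums equalised.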

Tubastatin A = compound: CN1CCc2c(c3ccccc3n2Cc2ccc(C(=O)NO)cc2)C1 [Tubastatin A]
In short: as §1

[1] = compound: CNC(=O)C1=CC=CC=C1NC2=NC(=NC=C2Cl)NC3=C(C=C(C=C3)N4CCOCC4)OC
In short: as §1

defactinib = compound: CNC(=O)c1ccc(Nc2ncc(C(F)(F)F)c(NCc3nccnc3N(C)S(C)(=O)=O)n2)cc1 [defactinib]
In short: as §1

[2] = compound: CNc1nc(-c2ccc3c(N)n[nH]c3c2)cc(N2C[C@@H](C(=O)NC3CCCCC3)CC[C@H]2C)n1
In short: as §1

encorafenib = compound: COC(=O)N[C@@H](C)CNc1nccc(-c2cn(C(C)C)nc2-c2cc(Cl)cc(NS(C)(=O)=O)c2F)n1 [encorafenib]
In short: as §1

[3] = compound: COC(=O)[C@H](CCSC)NC(=O)C1=C(C=C(C=C1)NC[C@H](CS)N)C2=CC=CC=C2
In short: as §1

alisertib = compound: COc1cc(Nc2ncc3c(n2)-c2ccc(Cl)cc2C(c2c(F)cccc2OC)=NC3)ccc1C(=O)O [alisertib]
In short: as §1

[4] = compound: COc1cc2nc(-c3cc(F)ccc3O)nc(N[C@@H]3CNC[C@H]3C(C)(C)O)c2cc1OC
In short: as §1

gefitinib = compound: COc1cc2ncnc(Nc3ccc(F)c(Cl)c3)c2cc1OCCCN1CCOCC1 [gefitinib]
In short: as §1

Chain of UniProt P17706 (P17706 whole entry, looked up): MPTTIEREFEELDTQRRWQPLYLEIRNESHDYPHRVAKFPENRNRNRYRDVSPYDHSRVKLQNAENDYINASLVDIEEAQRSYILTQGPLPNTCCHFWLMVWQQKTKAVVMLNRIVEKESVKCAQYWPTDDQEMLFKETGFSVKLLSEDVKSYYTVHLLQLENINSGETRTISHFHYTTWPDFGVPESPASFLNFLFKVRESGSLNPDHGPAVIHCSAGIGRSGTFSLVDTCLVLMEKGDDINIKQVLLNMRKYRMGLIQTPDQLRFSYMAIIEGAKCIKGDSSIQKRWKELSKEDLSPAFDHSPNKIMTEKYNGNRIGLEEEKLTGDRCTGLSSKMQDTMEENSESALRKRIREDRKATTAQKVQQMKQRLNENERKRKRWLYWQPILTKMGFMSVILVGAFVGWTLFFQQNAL
Chain of UniProt Q9Y4D7 (Q9Y4D7 whole entry, looked up): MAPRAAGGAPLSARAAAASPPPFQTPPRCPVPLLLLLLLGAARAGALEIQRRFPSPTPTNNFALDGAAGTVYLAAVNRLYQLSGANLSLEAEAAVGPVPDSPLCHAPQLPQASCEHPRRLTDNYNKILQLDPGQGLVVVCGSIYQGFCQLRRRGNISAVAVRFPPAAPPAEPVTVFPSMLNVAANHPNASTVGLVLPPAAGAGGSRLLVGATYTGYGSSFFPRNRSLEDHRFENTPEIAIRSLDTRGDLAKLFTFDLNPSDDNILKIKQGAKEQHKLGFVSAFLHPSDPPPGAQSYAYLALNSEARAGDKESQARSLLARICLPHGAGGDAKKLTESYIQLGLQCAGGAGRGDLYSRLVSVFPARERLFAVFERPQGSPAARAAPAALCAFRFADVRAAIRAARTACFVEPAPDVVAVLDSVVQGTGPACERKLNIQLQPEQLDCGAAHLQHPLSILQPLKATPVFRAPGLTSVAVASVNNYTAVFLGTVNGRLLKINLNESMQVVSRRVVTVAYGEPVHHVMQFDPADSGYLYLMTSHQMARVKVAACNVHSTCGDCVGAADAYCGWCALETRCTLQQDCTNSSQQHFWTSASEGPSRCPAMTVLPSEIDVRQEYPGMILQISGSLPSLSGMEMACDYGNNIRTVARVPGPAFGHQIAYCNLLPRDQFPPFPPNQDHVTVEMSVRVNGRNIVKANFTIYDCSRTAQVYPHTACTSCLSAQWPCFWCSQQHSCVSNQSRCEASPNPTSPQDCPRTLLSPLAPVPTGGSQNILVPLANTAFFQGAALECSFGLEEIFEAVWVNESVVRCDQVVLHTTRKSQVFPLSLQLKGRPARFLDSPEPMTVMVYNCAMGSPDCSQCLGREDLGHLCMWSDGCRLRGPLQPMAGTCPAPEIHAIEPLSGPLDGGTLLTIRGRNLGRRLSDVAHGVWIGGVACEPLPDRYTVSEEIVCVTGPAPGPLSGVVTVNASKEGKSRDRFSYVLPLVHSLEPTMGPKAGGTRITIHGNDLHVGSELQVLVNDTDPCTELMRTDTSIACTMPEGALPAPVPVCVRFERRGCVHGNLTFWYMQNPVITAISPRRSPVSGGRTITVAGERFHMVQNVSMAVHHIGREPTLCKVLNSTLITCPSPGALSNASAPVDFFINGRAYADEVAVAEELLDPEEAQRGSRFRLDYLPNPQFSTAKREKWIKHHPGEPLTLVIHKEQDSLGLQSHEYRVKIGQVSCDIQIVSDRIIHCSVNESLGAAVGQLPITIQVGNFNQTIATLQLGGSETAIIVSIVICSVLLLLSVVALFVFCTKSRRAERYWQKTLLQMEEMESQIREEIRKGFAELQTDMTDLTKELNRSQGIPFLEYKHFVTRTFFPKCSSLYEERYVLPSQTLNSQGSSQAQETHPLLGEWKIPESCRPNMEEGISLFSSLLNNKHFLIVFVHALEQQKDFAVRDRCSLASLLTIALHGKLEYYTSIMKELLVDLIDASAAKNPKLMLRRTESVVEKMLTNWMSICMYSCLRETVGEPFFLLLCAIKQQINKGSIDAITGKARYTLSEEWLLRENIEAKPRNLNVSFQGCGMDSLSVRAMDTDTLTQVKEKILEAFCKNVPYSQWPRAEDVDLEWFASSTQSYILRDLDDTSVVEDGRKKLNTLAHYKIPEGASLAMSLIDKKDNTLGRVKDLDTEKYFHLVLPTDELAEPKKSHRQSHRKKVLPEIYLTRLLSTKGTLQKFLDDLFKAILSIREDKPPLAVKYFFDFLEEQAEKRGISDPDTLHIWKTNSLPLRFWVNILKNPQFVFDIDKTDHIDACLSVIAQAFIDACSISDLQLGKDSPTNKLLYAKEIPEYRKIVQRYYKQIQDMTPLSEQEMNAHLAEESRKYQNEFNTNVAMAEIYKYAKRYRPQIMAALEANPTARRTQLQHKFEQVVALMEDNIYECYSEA
Chain of UniProt P28340 (P28340 whole entry, looked up): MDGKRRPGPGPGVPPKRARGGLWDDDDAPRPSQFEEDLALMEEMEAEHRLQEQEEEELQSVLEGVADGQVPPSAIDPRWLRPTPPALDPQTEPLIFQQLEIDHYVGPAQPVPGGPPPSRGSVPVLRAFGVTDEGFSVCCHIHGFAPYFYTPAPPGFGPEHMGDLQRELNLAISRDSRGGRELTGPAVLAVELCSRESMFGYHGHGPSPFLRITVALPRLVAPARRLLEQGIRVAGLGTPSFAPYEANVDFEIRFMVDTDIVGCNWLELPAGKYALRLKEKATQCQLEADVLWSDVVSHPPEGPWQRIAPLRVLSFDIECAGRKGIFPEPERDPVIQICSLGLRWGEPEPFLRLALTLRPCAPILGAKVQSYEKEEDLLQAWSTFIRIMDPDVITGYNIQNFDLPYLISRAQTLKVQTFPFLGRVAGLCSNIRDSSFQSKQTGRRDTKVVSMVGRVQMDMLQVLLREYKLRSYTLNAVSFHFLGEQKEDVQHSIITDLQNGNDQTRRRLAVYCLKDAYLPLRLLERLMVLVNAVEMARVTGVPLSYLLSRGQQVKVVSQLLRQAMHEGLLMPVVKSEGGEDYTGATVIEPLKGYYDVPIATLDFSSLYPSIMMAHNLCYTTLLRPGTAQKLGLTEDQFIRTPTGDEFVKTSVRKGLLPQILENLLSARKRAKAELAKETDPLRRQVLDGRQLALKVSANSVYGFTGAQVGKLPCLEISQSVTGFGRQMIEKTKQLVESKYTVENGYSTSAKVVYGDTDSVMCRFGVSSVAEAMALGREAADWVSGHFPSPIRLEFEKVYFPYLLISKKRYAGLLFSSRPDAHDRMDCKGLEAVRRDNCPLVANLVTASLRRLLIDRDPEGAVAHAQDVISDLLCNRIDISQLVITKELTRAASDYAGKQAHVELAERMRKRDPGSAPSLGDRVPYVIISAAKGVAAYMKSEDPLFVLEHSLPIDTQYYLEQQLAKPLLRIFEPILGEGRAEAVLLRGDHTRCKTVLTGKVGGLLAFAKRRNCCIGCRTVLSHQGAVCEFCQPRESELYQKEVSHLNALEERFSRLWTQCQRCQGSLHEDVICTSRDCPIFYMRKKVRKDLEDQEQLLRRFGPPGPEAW
Chain of UniProt O00264 (O00264 whole entry, looked up): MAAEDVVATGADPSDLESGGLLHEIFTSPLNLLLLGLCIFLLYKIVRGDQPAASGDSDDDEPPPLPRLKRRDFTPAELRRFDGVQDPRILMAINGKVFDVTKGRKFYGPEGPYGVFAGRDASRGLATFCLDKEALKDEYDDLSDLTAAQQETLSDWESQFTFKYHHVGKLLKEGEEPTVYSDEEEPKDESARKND
Chain of UniProt O75928 (O75928 whole entry, looked up): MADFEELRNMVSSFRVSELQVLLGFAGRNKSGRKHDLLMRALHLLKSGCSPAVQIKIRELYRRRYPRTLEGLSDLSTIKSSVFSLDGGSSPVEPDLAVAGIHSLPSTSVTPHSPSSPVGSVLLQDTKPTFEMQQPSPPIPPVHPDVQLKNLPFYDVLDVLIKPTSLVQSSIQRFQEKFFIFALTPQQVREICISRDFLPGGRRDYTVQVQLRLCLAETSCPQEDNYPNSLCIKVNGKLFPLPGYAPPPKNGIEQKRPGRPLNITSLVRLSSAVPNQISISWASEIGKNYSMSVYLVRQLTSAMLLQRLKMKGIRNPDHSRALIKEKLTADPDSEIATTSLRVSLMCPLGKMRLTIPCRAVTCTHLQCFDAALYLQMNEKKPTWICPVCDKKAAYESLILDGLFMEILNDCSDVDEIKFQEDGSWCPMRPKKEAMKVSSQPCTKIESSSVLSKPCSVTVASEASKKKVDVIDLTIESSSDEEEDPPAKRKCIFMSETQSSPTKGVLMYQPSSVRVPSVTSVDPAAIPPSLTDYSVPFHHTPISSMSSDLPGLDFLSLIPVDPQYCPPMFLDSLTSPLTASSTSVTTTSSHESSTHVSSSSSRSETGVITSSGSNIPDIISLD
Chain of UniProt Q6EEV4 (Q6EEV4 whole entry, looked up): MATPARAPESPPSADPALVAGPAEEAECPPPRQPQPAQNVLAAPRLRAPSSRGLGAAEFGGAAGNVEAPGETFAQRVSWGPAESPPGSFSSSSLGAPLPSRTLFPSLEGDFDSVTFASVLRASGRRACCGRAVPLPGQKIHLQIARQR
Chain of UniProt Q8TAE6 (Q8TAE6 whole entry, looked up): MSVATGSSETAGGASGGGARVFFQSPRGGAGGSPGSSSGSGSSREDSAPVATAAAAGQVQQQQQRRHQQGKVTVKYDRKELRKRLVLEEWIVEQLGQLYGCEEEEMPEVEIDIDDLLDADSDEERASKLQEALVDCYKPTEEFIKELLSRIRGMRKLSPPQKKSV
Chain of UniProt Q9BSG0 (Q9BSG0 whole entry, looked up): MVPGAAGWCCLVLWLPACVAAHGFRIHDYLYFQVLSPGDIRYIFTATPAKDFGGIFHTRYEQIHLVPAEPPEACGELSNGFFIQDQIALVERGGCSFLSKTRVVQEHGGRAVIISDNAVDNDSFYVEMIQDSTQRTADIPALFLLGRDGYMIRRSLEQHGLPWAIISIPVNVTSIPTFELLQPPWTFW
Chain of UniProt O60927 (O60927 whole entry, looked up): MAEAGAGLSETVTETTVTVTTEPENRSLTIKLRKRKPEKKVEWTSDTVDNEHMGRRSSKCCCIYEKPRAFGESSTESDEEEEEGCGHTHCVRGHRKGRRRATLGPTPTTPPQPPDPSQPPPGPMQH

Row | Target | log2 fold change (alvocidib) | log2 fold change (Tubastatin A) | log2 fold change [1] | log2 fold change (defactinib) | log2 fold change [2] | log2 fold change (encorafenib) | log2 fold change [3] | log2 fold change (alisertib) | log2 fold change [4] | log2 fold change (gefitinib)
1 | PYURF (UniProt Q96I23) | 0.077 | 0.041 | 0.073 | 0.181 | 0.019 | 0.113 | 0.027 | 0.007 | -0.007 | -0.038
2 | PCBP3 (UniProt P57721) | -0.015 | 0.005 | 0.022 | -0.039 | 0.042 | -0.006 | -0.023 | 0.019 | 0.015 | -0.023
3 | POLD1 (UniProt P28340) | 0.012 | -0.075 | 0.035 | 0.027 | 0.011 | 0.008 | 0.074 | 0.007 | 0.007 | -0.036
4 | PDE4DIP isoform 4 (UniProt Q5VU43) | -0.038 | 0.004 | -0.003 | -0.018 | 0.036 | 0.006 | 0.004 | 0.023 | -0.007 | -0.059
5 | PPP3CA isoform 2 (UniProt Q08209) | 0.043 | 0.017 | 0.033 | 0.101 | 0.01 | 0.023 | 0 | 0.061 | -0.001 | 0.09
6 | PXMP4 (UniProt Q9Y6I8) | 0 | -0.015 | 0.012 | -0.028 | 0.736 (active) | 0.033 | 0.092 | -0.039 | -0.009 | -0.039
7 | PTPN2 (UniProt P17706) | -0.036 | -0.115 | 0.049 | -0.008 | 0.005 | -0.035 | 0.053 | 0.052 | -0.006 | -0.006
8 | PES1 (UniProt O00541) | -0.017 | -0.044 | 0.05 | 0.005 | 0.017 | 0.006 | 0.35 (active) | 0.028 | -0.003 | 0.007
9 | PGRMC1 (UniProt O00264) | -0.026 | 0.01 | -0.022 | 0.02 | -0.014 | 0.006 | -0.258 (active) | 0.006 | 0.006 | 0.03
10 | PICALM (UniProt H0YCY1) | – | – | -0.018 | – | – | – | – | – | – | –
11 | PRKD3 (UniProt O94806) | -0.308 | -0.014 | -0.066 | 0.059 | – | 0.077 | 0.233 | 0.139 | 0.087 | -0.051
12 | PCBP2 (UniProt F8W0G4) | – | -0.009 | 0.01 | 0.044 | 0.033 | 0.125 | -0.006 | 0.192 | – | 0.028
13 | PCBP2 (UniProt F8VRH0) | -0.1 | 0.067 | -0.123 | – | – | – | – | 0.231 | 0.096 | 0.045
14 | PDE4DIP (UniProt E9PS60) | -0.111 | – | -0.02 | 0.056 | -0.089 | -0.059 | -0.039 | 0.013 | – | 0.005
15 | POM121C (UniProt A8CG34) | -0.089 | 0.124 | 0.069 | – | – | – | – | – | -0.076 | –
16 | PTK2B (UniProt Q14289) | – | -0.071 | 0.401 (active) | 0.315 | -0.063 | -0.048 | -0.007 | 0.093 | 0.103 | -0.056
17 | PNPLA4 (UniProt P41247) | 0.074 | 0.147 | – | -0.148 | -0.17 | -0.076 | 0.125 | – | – | –
18 | PIP5K1A (UniProt Q99755) | 0.077 | -0.043 | 0.027 | – | -0.074 | – | – | -0.121 | -0.023 | -0.024
19 | PRG4 (UniProt Q92954) | -0.826 (active) | 0.103 | – | – | 0.204 | – | – | -0.045 | 0.093 | -0.076
20 | PPP2CA (UniProt E7ESG8) | – | – | – | – | – | – | – | 0.139 | – | -0.034
21 | PTK2 isoform 2 (UniProt Q05397) | – | – | 0.003 | – | 0.018 | -0.058 | -0.129 | – | 0.053 | –
22 | PPIC (UniProt P45877) | -0.031 | 0.089 | 0.024 | 0.077 | -0.052 | – | – | 0.004 | – | 0.103
23 | PFN1 (UniProt I3L3D5) | 0.045 | -0.01 | – | – | – | 0.157 | 0.058 | 0.028 | -0.195 | 0.062
24 | PPP2R5C isoform 2 (UniProt Q13362) | -0.004 | 0.044 | -0.028 | -0.024 | 0.001 | – | – | 0.058 | – | -0.062
25 | PECR (UniProt Q9BY49) | – | – | – | – | – | 0.101 | -0.184 | – | – | –

Row | Target | log2 fold change (alvocidib) | log2 fold change (Tubastatin A) | log2 fold change [1] | log2 fold change (defactinib) | log2 fold change [2] | log2 fold change (encorafenib) | log2 fold change [3] | log2 fold change (alisertib) | log2 fold change [4] | log2 fold change (gefitinib)
26 | PIAS2 (UniProt O75928) | – | -0.092 | 0.006 | -0.348 | -0.002 | 0.006 | -0.041 | -0.021 | – | -0.091
27 | PHOSPHO2 (UniProt C9JD35) | – | – | – | – | – | 0.018 | -0.36 | – | – | –
28 | PPP1R12B isoform 6 (UniProt O60237) | – | 0.081 | 0.006 | -0.046 | 0.016 | -0.011 | 0.145 | – | 0.072 | –
29 | PRR4 (UniProt Q16378) | -0.033 | 0.181 | 0.215 | 0.08 | – | -0.396 | 0.126 | 0.075 | -0.011 | 0.026
30 | PPP1R14C (UniProt Q8TAE6) | -0.045 | -0.033 | – | -0.002 | -0.14 | 0.064 | 0.014 | -0.044 | -0.04 | 0.032
31 | PDIA4, A0A499FI48 | 0.336 | – | – | – | -0.003 | – | – | – | – | –
32 | PFN3 (UniProt P60673) | -0.182 | – | – | -0.109 | – | 0.125 | -0.28 | -0.047 | 0.154 | 0.075
33 | NA (UniProt Q4G0T1) | -0.132 | -0.272 | -0.115 | – | -0.062 | – | – | – | – | –
34 | PREP (UniProt H0Y5Y0) | 0.082 | – | – | – | – | – | – | – | 0.03 | –
35 | POLR2F (UniProt U3KPV3) | – | – | – | – | -0.059 | 0.177 | -0.182 | – | – | –
36 | PEX2 (UniProt P28328) | -0.041 | -0.104 | 0.172 | 0.181 | 0.118 | – | – | 0.115 | 0.116 | -0.372
37 | PRADC1 (UniProt Q9BSG0) | -0.141 | 0.04 | -0.126 | – | 0.059 | – | – | 0.109 | 0.212 | -0.071
38 | PHF14 (UniProt O94880) | – | 0.01 | – | -0.012 | 0.02 | -0.014 | 0.1 | 0.044 | -0.069 | -0.042
39 | PLXND1 (UniProt Q9Y4D7) | – | 0.111 | 0.015 | – | -0.123 | – | – | 0.046 | – | 0.313
40 | PHC1 (UniProt P78364) | – | – | – | 0.005 | 0.184 | 0.059 | -0.062 | -0.017 | – | -0.101
41 | PPP1R11 (UniProt O60927) | 0.048 | 0.077 | 0.011 | – | -0.001 | 0.051 | -0.027 | -0.081 | -0.041 | -0.09
42 | PPME1 (UniProt Q9Y570) | – | – | 0.125 | – | -0.065 | -0.029 | -0.059 | – | 0.014 | –
43 | PYGO2 (UniProt Q9BRQ0) | 0.01 | -0.019 | 0.032 | – | 0.131 | -0.031 | -0.121 | -0.011 | – | -0.026
44 | PPT2, A0A140T9Y1 | – | – | – | – | – | – | – | -0.144 | – | 0.006
45 | PRIMPOL (UniProt Q96LW4) | – | -0.159 | 0.036 | 0.076 | 0.071 | 0.055 | -0.37 | -0.113 | – | 0.045
46 | POLR2M (UniProt Q6EEV4) | 0.085 | – | 0.075 | 0.125 | 0.108 | -0.001 | -0.081 | – | 0.038 | –
47 | PUF60 isoform 2 (UniProt Q9UHX1) | 0.223 | 0.003 | 0.264 | 0.108 | – | 0.039 | -0.12 | -0.076 | 0.038 | 0.044
48 | PHGDH, A0A286YFE1 | – | – | – | – | -0.19 | – | – | – | -0.114 | –
49 | PRRG1 (UniProt O14668) | – | -0.032 | – | – | – | – | – | – | – | –
